Only some compounds are listed: those with a hit (about 2.4% of all), similar ones and a draw of the others.
PERK inh: inhibitors of human PERK kinase. CHO PERK-DD fusion, SEAP luminescence translation reporter. inhibition, % at 5.6 µM. actives 0.17% (n = 220,000). Q9NZJ5;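 active means inhibition above the mean inhibition of all tested compounds plus 3 SD, set separately per screening campaign, cut at about 2.9% in these data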;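 further: PERK kinase domain activated by AP20187 dimerizer at 100 nM; 0% = DMSO with dimerizer and 100% = rapamycin at 8.4 µM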
Target sequence (Q9NZJ5 whole entry, looked up, the tested form may be a part): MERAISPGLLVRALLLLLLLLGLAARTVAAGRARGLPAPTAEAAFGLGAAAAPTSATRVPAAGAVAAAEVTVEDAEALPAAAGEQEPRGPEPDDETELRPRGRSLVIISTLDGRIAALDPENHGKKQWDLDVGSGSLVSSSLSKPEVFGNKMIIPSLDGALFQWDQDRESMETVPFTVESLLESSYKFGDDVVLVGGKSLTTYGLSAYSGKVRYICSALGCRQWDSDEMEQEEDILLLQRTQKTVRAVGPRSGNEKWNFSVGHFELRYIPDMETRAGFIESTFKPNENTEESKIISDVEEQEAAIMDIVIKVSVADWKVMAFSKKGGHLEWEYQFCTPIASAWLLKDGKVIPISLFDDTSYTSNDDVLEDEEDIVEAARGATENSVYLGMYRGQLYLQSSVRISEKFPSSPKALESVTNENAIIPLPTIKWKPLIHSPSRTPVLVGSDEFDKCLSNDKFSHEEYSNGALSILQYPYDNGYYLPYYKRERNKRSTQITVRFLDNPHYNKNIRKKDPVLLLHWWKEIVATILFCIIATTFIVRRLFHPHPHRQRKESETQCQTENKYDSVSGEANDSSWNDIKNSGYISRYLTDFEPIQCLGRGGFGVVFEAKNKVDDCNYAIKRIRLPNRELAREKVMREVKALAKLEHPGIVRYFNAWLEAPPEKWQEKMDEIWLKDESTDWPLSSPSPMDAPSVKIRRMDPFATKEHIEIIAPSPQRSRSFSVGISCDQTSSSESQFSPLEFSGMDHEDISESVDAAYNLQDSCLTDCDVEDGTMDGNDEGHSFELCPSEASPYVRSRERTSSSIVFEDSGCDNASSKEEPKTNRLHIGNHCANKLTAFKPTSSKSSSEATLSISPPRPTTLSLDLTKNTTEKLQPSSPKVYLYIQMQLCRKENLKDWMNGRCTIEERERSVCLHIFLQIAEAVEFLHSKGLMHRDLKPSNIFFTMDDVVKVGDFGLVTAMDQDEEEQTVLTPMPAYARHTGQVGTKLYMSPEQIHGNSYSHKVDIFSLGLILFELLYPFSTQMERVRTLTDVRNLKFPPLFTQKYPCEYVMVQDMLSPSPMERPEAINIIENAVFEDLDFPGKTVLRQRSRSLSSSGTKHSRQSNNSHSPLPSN
TNF death inh: blocks TNF-alpha induced death of Jurkat FADD-/- cells. activation (protection from cell death), % at 10 µM. Jurkat FADD-/- TNF necroptosis rescue, ATP luminescence, 24 h; 0 = TNF only, 100 = no-TNF cells. actives 0.068% (n = 220,000);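 active means activation, meaning protection from cell death, of at least 50% relative to plate controls; inactive means activation below 50%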;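 further: necroptosis triggered by 40 ng/mL TNF-alpha added together with compound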
DTT redox prof: compounds producing H2O2 with reducing agent – biochemical, NIH compound library profiling, artefact control for MLSCN library redox annotation, primary screen. activation, % at 10 µM. DTT-dependent redox cycling H2O2, phenol red/HRP absorbance; 100% = 100 µM peroxide control, 0% = buffer. actives 0.03% (n = 200,000). AID 878;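 active means activation of at least 50% relative to the plate's high and low controls in the primary single-dose screen; inactive means activation below 50%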;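 further: compound incubated with DTT at 0.8 mM final as the reducing agent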
PKD1 inh: PKD1 (human) kinase inhibition; inhibition, % (test concentration not listed); actives 0.056% (n = 200,000); Q15139; PKD1 kinase fluorescence polarization assay; in the data active means inhibition above about 50%
WT yeast gro inh: growth inhibition of WT yeast, mitochondrial fusion screen; actives 2.1% (n = 190,000); mitochondrial fusion phenotypic screen, WT strain; inhibition, % at 10 µM; in the data active means inhibition above about 58%; tested in S. cerevisiae
L929 necroptosis: L929 zVAD cell death inhibition | L929 zVAD necroptosis rescue, ATP luminescence, 24 h; with zVAD 60 µM | actives 0.38% (n = 220,000) | viability rescue, % at 10 µM;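 active means activation, scaled between plate controls, above about 75%, limit read from the data; inactive means activation under that limit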;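 further: 0% = zVAD with DMSO and 100% = DMSO alone without zVAD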
The depositor's hits bear a star; nt = not tested or not shown.

SMILES | PERK inh | TNF death inh | DTT redox prof | PKD1 inh | WT yeast gro inh | L929 necroptosis
Cc1ccc(NC(=O)COc2ncnc3cc([N+](=O)[O-])ccc23)cc1S(=O)(=O)N1CCOCC1 | 1.3 | -0.3 | nt | nt | nt | 3.1
CCOc1ccccc1C(=O)Nc1ccccc1-c1ccccc1 | -1.0 | 0.8 | -0.4 | -6.4 | 74.9* | -0.1
CC(NC(=O)/C(=C/c1ccc(OC(F)F)cc1)c1ccccc1)c1ccccc1 (stereo not drawn) | 0.5 | -0.7 | 0.2 | -2.2 | 65.3* | 1.5
CC(C)COC(=O)c1cccc2c1-c1ccccc1/C2=N\O | 0.9 | -1.0 | 0.3 | -7.0 | 62.0* | -0.1
CC(=O)c1c(C)[nH]c(C(=O)Nc2nc(-c3ccc(Cl)cc3)cs2)c1C | -0.1 | 1.2 | -0.1 | 3.2 | 86.2* | 0.4
Fc1ccc(/C=N/Nc2ccccn2)cc1 | 0.6 | 16.8 | 0.0 | -8.9 | 12.6 | 73.0
O=C(Cn1cnc2ccc(Br)cc2c1=O)c1cccs1 | -0.1 | 73.6* | -8.0 | -8.6 | 0.1 | 0.7
O=C(Nc1ccc(Cl)c(C(F)(F)F)c1)c1ccco1 | 1.3 | 0.9 | 2.5 | 3.0 | 71.5* | 0.4
CCCCOC(=O)C(C)Nc1n[nH]c(=O)[nH]c1=O (stereo not drawn) | 2.9* | -2.6 | 3.7 | -8.7 | 2.8 | -0.2
Cc1ccc(Nc2nc(-c3c(C)nc4ccccn34)cs2)cc1 | -0.8 | -21.0 | -2.9 | -6.7 | 70.9* | -0.3
COc1ccc(-c2noc(-c3ccccc3-c3ccccc3)n2)cc1OC | -0.7 | -2.0 | -0.7 | 4.8 | 75.1* | -0.2
O=C(CSc1nnc(-c2c[nH]c3ccccc23)o1)N(Cc1ccccc1)c1ccc(F)cc1 | -2.0 | -3.0 | 2.7 | -1.5 | 59.5* | 0.5
O=C(NNC(=S)NC(=O)C12CC3CC(CC(C3)C1)C2)c1ccncc1 | 0.2 | -3.3 | -0.4 | -7.7 | 79.7* | 0.4
Cc1nc(N2CCN(Cc3ccc4c(c3)OCO4)CC2)c2cc(-c3ccccc3)sc2n1 | -0.5 | -0.2 | -2.2 | 0.4 | 70.0* | -1.1
Cc1ccc(-c2cc(C(F)F)n3ncc(C(=O)N4CCc5ccccc5C4)c3n2)cc1 | -1.1 | -1.9 | -0.3 | 2.0 | 76.9* | 0.0
O=c1oc2cc(Oc3ccc(C(F)(F)F)cc3[N+](=O)[O-])ccc2c2c1CCC2 | 0.7 | 0.0 | 0.0 | -6.3 | 10.6 | -0.3
N#CCCN(C(=O)COc1ccc(Cl)cc1Cl)c1ccccc1 | 0.2 | 1.1 | -0.4 | -8.9 | -12.8 | 0.0
Nc1nc(-c2c(Cl)cccc2Cl)no1 | 0.5 | -0.7 | nt | nt | nt | 0.3
C/C(=N/Nc1cc(-c2ccccc2)nc(-c2ccccc2)n1)c1ccc(O)cc1 | -0.5 | 0.9 | -0.1 | 0.8 | 97.5* | 0.8
Cc1cc(C)n(C(=O)/C(C#N)=C/N(C)C)n1 | 0.4 | 0.8 | -0.7 | -5.9 | -13.0 | 8.1
CCCCC(=O)NS(=O)(=O)c1ccc(N=NN2CCOCC2)cc1 | -0.2 | 1.4 | -0.9 | -11.9 | -5.0 | -0.5
CNC(=S)N1N=C(c2ccc(C)cc2)CC1c1ccc(Cl)cc1 (stereo not drawn) | -1.0 | 1.9 | 0.0 | -0.6 | -6.0 | -0.6
CC(C)c1ccc(-n2cccc2/C=C2/C(=N)N3C=CSC3=NC2=O)cc1 | -0.5 | 1.6 | -0.1 | 4.4 | 87.3* | 6.5
CCOC(=O)C1=C(C)NC(SC(C)=O)=NC1c1ccc(OC(C)=O)c(OC)c1 (stereo not drawn) | 1.8 | -3.3 | 0.1 | -2.3 | 76.0* | 1.1
FC(F)(F)c1cc(-c2ccccc2)nc(NCc2cccs2)n1 | 1.1 | 1.2 | -0.4 | -8.8 | 70.2* | 1.0
SMILES | PERK inh | TNF death inh | DTT redox prof | PKD1 inh | WT yeast gro inh | L929 necroptosis
C/C(=N\Nc1cc(-c2ccccc2)nc(-c2ccc(Br)cc2)n1)c1cccc(N)c1 | 0.4 | -7.4 | 2.7 | -0.6 | nt | -0.1
CCCC(=O)Nc1ccc(C(=O)Nc2ccc([N+](=O)[O-])cc2OC)cc1 | -0.2 | 0.2 | -0.5 | 0.8 | 14.6 | 1.5
Cc1c(C(=O)Nc2ccc(OC(F)(F)F)cc2)sc2nc3n(c(=O)c12)CCC3 | 0.5 | -5.9 | 2.2 | -0.7 | -10.9 | 0.1
C(=N\Nc1nc2ccccc2[nH]1)/c1cccs1 | 0.2 | 12.0 | 0.6 | -0.8 | -2.9 | 25.6
c1ccc(-c2ccccc2OCCCCN2CCCCCC2)cc1 | -0.2 | -0.3 | -0.6 | -4.2 | 26.9 | -0.1
COC(=O)c1cc(=O)n(CCc2ccc(OC)cc2)c(=Nc2ccc(F)c(Cl)c2)s1 | 0.5 | -1.9 | -0.8 | 7.2 | 6.3 | -0.9

Bioassay records from PubChem BioAssay.
